Reference: the antibiotic and cytotoxicity screens of Wong et al. (2023)
Screen size: about 39,000 compounds; about 3,300 (8.5%) were called active. This excerpt belongs to a sample that is enriched for actives.

Tested on: HepG2
Test: cytotoxicity call (relative viability < 0.9)
Settings: 10 µM

| SMILES | cytotoxicity call |
| --- | --- |
| Cc1ccc(S(=O)(=O)N2C[C@H](O)COC[C@H]3O[C@@H](CC(=O)N[C@H]4CCN(Cc5ccccc5)C4)CC[C@@H]32)cc1 | inactive |
| C[C@@H]1CN([C@H](C)CO)C(=O)c2cc(C#CCN(C)C)cnc2O[C@@H]1CN(C)C(=O)Nc1cccc(F)c1 | inactive |
| COc1ccc(S(=O)(=O)Nc2ccc3c(c2)C(=O)N([C@H](C)CO)C[C@@H](C)[C@@H](CN(C)C(=O)CCC(F)(F)F)OCCCC[C@@H](C)O3)cc1 | inactive |
| Cc1ccc(NC(=O)n2c3ccccc3c3ccccc32)cc1 | active |
| C[C@@H]1CCCCO[C@@H](CN(C)S(=O)(=O)c2ccc(Cl)cc2)[C@H](C)CN([C@H](C)CO)C(=O)c2cc(NC(=O)NC3CCCCC3)ccc2O1 | active |
| C[C@@H]1CN([C@@H](C)CO)S(=O)(=O)c2ccc(C#Cc3ccccc3)cc2O[C@H]1CN(C)S(C)(=O)=O | inactive |
| C[C@@H]1CN([C@H](C)CO)C(=O)Cc2cc(NS(=O)(=O)c3ccccc3)ccc2O[C@H]1CN(C)Cc1ccc(Oc2ccccc2)cc1 | active |
| CCC(C)C(=O)OC1CC(C)C=C2C=CC(C)C(CCC3CC(O)CC(=O)O3)C21 (stereo not drawn) | inactive |
| c1cn(-c2ccc(-n3ccnc3)nn2)cn1 | inactive |
| C[C@@H]1CCCCO[C@@H](CN(C)C(=O)NC2CCCCC2)[C@@H](C)CN([C@H](C)CO)C(=O)c2cc(NC(=O)Cc3ccccc3)ccc2O1 | inactive |
| C[C@H](CO)N1C[C@H](C)[C@H](CN(C)Cc2ccc(-c3ccccc3)cc2)Oc2c(NC(=O)c3ccc(-c4nccs4)cc3)cccc2C1=O | inactive |
| C[C@H](NC(=O)C[C@H]1C[C@@H]2c3cc(NC(=O)Nc4ccc(C(F)(F)F)cc4)ccc3O[C@@H]2[C@@H](CO)O1)c1ccccc1 | inactive |
| O=C(C[C@H]1CC[C@@H]2[C@H](COC[C@H](O)CN2C(=O)Nc2cccc(F)c2)O1)NCc1ccccc1Cl | inactive |
| COc1ccc(NC(=O)Nc2ccc3c(c2)[C@H]2C[C@@H](CC(=O)N4CCN(C)CC4)O[C@H](CO)[C@H]2O3)cc1 | inactive |
| C[C@@H]1CN([C@H](C)CO)C(=O)c2cc(NC(=O)Nc3ccc(C(F)(F)F)cc3)ccc2O[C@@H](C)CCCCO[C@H]1CN(C)S(=O)(=O)c1ccc(Cl)cc1 | inactive |
| COc1ccc([C@H]([C@@H](O)Cc2ccccc2)N(C[C@H](/C=C/c2ccccc2)CC(=O)N(C)C)[C@@H](Cc2ccccc2)C(OC)OC)cc1 | active |
| Cc1ccc(S(=O)(=O)N(C)C[C@H]2Oc3ccc(NC(=O)CCN4CCOCC4)cc3CC(=O)N([C@H](C)CO)C[C@@H]2C)cc1 | inactive |
| Cc1cc(SCc2ccc(F)cc2)c(C)cc1Cl | inactive |
| COc1ccc(CN(C)C[C@H]2OCCCC[C@H](C)Oc3ccc(NC(=O)Nc4ccc(OC)cc4)cc3C(=O)N([C@@H](C)CO)C[C@@H]2C)cc1 | active |
| COc1ccc(S(=O)(=O)N(C)C[C@@H]2Oc3ccc(NS(=O)(=O)c4c(C)noc4C)cc3CC(=O)N([C@H](C)CO)C[C@@H]2C)cc1 | inactive |

| SMILES | cytotoxicity call |
| --- | --- |
| CC(C)NC(=O)Nc1ccc2c(c1)C(=O)N([C@H](C)CO)C[C@H](C)[C@H](CN(C)C(=O)C1CCCCC1)OCCCC[C@@H](C)O2 | inactive |
| Cc1ccc(S(=O)(=O)N(C)C[C@H]2OCCCC[C@H](C)Oc3ccc(NC(=O)Cc4ccccc4)cc3C(=O)N([C@H](C)CO)C[C@H]2C)cc1 | inactive |
| COc1ccc(-c2cnc3c(c2)C(=O)N([C@@H](C)CO)C[C@H](C)[C@@H](CN(C)C(=O)C2CCOCC2)O3)cc1 | inactive |
| CN[C@@H]1[C@@H](O)[C@@H](O[C@@H]2[C@@H](O)[C@H](O[C@H]3OC(CN)=CC[C@H]3N)[C@@H](N)C[C@H]2N)OC[C@]1(C)O | inactive |
| O=C(CN1CCOCC1)NCC[C@@H]1CC[C@@H](NC(=O)Nc2ccccc2)[C@H](CO)O1 | inactive |
| C[C@@H]1CN([C@@H](C)CO)C(=O)c2cccc(NC(=O)Nc3ccccc3)c2O[C@@H]1CN(C)C(=O)Nc1ccc(C(F)(F)F)cc1 | inactive |
| O=C1C(=Cc2cccs2)CCCC1=Cc1cccs1 | inactive |
| COc1ccc(S(=O)(=O)N(C)C[C@@H]2Oc3ccc(NC(=O)Cc4ccccc4)cc3CC(=O)N([C@@H](C)CO)C[C@H]2C)cc1 | inactive |
| COc1ccc(NC(=O)Nc2ccc3c(c2)C(=O)N([C@@H](C)CO)C[C@@H](C)[C@@H](CN(C)S(=O)(=O)c2ccccc2)OCCCC[C@@H](C)O3)cc1 | inactive |
| Cc1noc(C)c1NC(=O)N(C)C[C@@H]1Oc2ccc(NC(=O)Cn3cnnn3)cc2C(=O)N([C@H](C)CO)C[C@@H]1C | inactive |
| COc1cccc(S(=O)(=O)N(C)C[C@@H]2Oc3ncc(C#CCC(C)C)cc3C(=O)N([C@H](C)CO)C[C@H]2C)c1 | inactive |
| CCCCc1oc2ccc(NS(C)(=O)=O)cc2c1C(=O)c1ccc(OCCCN(CCCC)CCCC)cc1 | active |
| CC1(C)OC(=O)N(CCCC(=O)O)[C@@]1(C)O | inactive |
| CC(C)(Sc1cc(C(C)(C)C)c(O)c(C(C)(C)C)c1)Sc1cc(C(C)(C)C)c(OC(=O)CCC(=O)O)c(C(C)(C)C)c1 | inactive |
| COc1ccc(S(=O)(=O)Nc2ccc3c(c2)C(=O)N([C@H](C)CO)C[C@@H](C)[C@@H](CN(C)Cc2ccc(-c4ccccc4)cc2)O3)cc1 | active |
| Cc1cccc(NC(=O)C(C)C)c1 | inactive |
| CO[C@H]1O[C@H](CO)[C@@H](OC(=O)Nc2ccccc2)[C@@H]2OC(=O)[C@@H](Cc3ccc4ccccc4c3)C/C=C/C[C@H](Cc3ccc4ccccc4c3)C(=O)O[C@@H]12 | inactive |
| C[C@H]1CN([C@@H](C)CO)C(=O)c2c(c3ccccc3n2C)-c2ccccc2CO[C@@H]1CN(C)Cc1cccc(C(=O)O)c1 | inactive |
| Cc1noc(C)c1S(=O)(=O)Nc1ccc2c(c1)C(=O)N([C@@H](C)CO)C[C@H](C)[C@H](CN(C)Cc1ccc3c(c1)OCO3)O2 | inactive |
| COc1ccc(NC(=O)Nc2ccc3c(c2)C(=O)N([C@H](C)CO)C[C@@H](C)[C@@H](CN(C)CC2CCCCC2)OCCCC[C@H](C)O3)cc1 | active |

| SMILES | cytotoxicity call |
| --- | --- |
| CC(C)CC#Cc1ccc2c(c1)O[C@H](CN(C)S(=O)(=O)c1ccc(F)cc1)[C@@H](C)CN([C@@H](C)CO)S2(=O)=O | inactive |
| Cc1cc(C)c2nnc(SCC(=O)O)n2n1 | inactive |
| O=C(N[C@@H]1CC[C@@H](CCn2cc(C3(O)CCCC3)nn2)O[C@H]1CO)C1CCOCC1 | inactive |
| C[C@@H]1CN([C@@H](C)CO)S(=O)(=O)c2ccc(-c3cccc(C#N)c3)cc2O[C@@H]1CN(C)C(=O)c1cccnc1 | inactive |
| CC[C@@H](C[C@@H](O)[C@@H](C)[C@H]1CC[C@H]2C3=CC(=O)[C@H]4[C@H](C)[C@@H](OC(=O)c5ccccc5)CC[C@]4(C)[C@H]3CC[C@]12C)C(C)C | inactive |
| C[C@H](CO)N1C[C@H](C)[C@H](CN(C)S(=O)(=O)c2cccc(F)c2)Oc2ncc(C#Cc3cccc(F)c3)cc2C1=O | inactive |
| C[C@H]1CCCCO[C@H](CN(C)C(=O)Nc2ccc(C(F)(F)F)cc2)[C@@H](C)CN([C@@H](C)CO)C(=O)c2cc(NC(=O)Nc3ccc(C(F)(F)F)cc3)ccc2O1 | active |
| C[C@@H]1CN([C@H](C)CO)S(=O)(=O)c2ccc(-c3cccc(C#N)c3)cc2O[C@H]1CN(C)C(=O)c1cccnc1 | inactive |
| O=C(/C=c1/nc2c([nH]c1=O)=NON2)c1ccccc1 | inactive |
| C[C@H](CO)N1C[C@H](C)[C@H](CN(C)Cc2ccc(Oc3ccccc3)cc2)Oc2ccc(NC(=O)Nc3ccccc3)cc2CC1=O | inactive |
| CC(C)CC#Cc1cnc2c(c1)C(=O)N([C@@H](C)CO)C[C@@H](C)[C@H](CN(C)S(=O)(=O)c1cccs1)O2 | inactive |
| COc1ccc(S(=O)(=O)N(C)C[C@H]2Oc3ccc(NS(=O)(=O)c4cccs4)cc3C(=O)N([C@H](C)CO)C[C@H]2C)cc1 | inactive |
| Cc1ccc(C(=O)N(CCCN)[C@@H](c2nc3cc(Cl)ccc3c(=O)n2Cc2ccccc2)C(C)C)cc1 | active |
| Cc1noc(C)c1NC(=O)N(C)C[C@H]1Oc2c(NC(=O)Nc3ccc(C(F)(F)F)cc3)cccc2C(=O)N([C@@H](C)CO)C[C@H]1C | active |
| C[C@H](CO)N1C[C@H](C)[C@H](CN(C)Cc2ccc(Oc3ccccc3)cc2)Oc2ccc(NS(=O)(=O)c3ccc(Cl)cc3)cc2C1=O | inactive |
| Cc1noc(C)c1S(=O)(=O)N(C)C[C@H]1OCCCC[C@@H](C)Oc2ccc(NC(=O)Nc3ccc(C(F)(F)F)cc3)cc2C(=O)N([C@@H](C)CO)C[C@H]1C | inactive |
| C[C@H](CO)N1C[C@H](C)[C@H](CN(C)Cc2ccc(C(=O)O)cc2)OCCCC[C@H](C)Oc2ccc(NC(=O)c3ccccc3)cc2C1=O | inactive |
| CNC[C@@H]1OCCCC[C@H](C)Oc2ccc(NC(=O)Nc3ccc(C(F)(F)F)cc3)cc2C(=O)N([C@@H](C)CO)C[C@@H]1C | inactive |
